Reference: PubChem BioAssay AID1159580 (chemical genetic matrix, 2015)
Several values for one entry are separate records, joined by “and”; a condition that tells them apart may be missing. Equal entries are not always repeated. In all, about 5,500 compounds went through this assay and about 2,000 (36%) were called active. Not shown: some 18% with an inconclusive outcome. No stated cut-off is given here; in the data, active means normalized growth mostly below about 0.91 (no sharp cut-off); inconclusive means no clear call, values can overlap the other calls; inactive means mostly above about 0.92. The list shows a part of the results.

Assay: chemical genetic growth profiling, strain panel (AID 1159580);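 further: tested at 20 µM; growth read once vehicle control cultures reached saturation at 30 °C; 1 = growth at the plate median or of vehicle wells; lower values mean less growth of the strain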
Details: growth OD

Measured: normalized growth

Cc1ccc(C(=O)C(C)CN2CCCCC2)cc1 (configuration not stated)
inactive: S. cerevisiae deletion strains, locus YBR021W, strain FUR4, hits give low values 1 | S. cerevisiae deletion strains, locus YBR229C, strain ROT2, hits give low values 1.01 | S. cerevisiae deletion strains, locus YCL029C, strain bik1, hits give low values 1.02 | S. cerevisiae deletion strains, locus YDL035C, strain GPR1, hits give low values 1.01 | S. cerevisiae deletion strains, locus YDL074C, strain BRE1, hits give low values 1.01 | S. cerevisiae deletion strains, locus YDL101C, strain DUN1, hits give low values 1.01 | S. cerevisiae deletion strains, locus YDL134C, strain PPH21, hits give low values 1.02 | S. cerevisiae deletion strains, locus YDL185W, strain tfp1, hits give low values 1.02 | S. cerevisiae deletion strains, locus YDL192W, strain arf1, hits give low values 1.02 | S. cerevisiae deletion strains, locus YDR101C, strain arx1, hits give low values 0.998 | S. cerevisiae deletion strains, locus YDR150W, strain NUM1, hits give low values 1 | S. cerevisiae deletion strains, locus YDR162C, strain NBP2, hits give low values 1.01 | S. cerevisiae deletion strains, locus YDR318W, strain mcm21, hits give low values 1.02 | S. cerevisiae deletion strains, locus YDR388W, hits give low values 1.02 | S. cerevisiae deletion strains, locus YDR502C, strain sam2, hits give low values 1.01 | S. cerevisiae deletion strains, locus YEL061C, strain CIN8, hits give low values 1.01 | S. cerevisiae deletion strains, locus YER110C, hits give low values 1.01 | S. cerevisiae deletion strains, locus YER155C, strain BEM2, hits give low values 1.01 | S. cerevisiae deletion strains, locus YER167W, strain BCK2, hits give low values 1.02 | S. cerevisiae deletion strains, locus YGL078C, strain dbp3, hits give low values 1.01 | S. cerevisiae deletion strains, locus YGL086W, strain mad1, hits give low values 1.03 | S. cerevisiae deletion strains, locus YGL248W, strain PDE1, hits give low values 1.01 | S. cerevisiae deletion strains, locus YGR078C, strain PAC10, hits give low values 1 | S. cerevisiae deletion strains, locus YGR135W, strain pre9, hits give low values 1 | S. cerevisiae deletion strains, locus YGR229C, strain SMI1, hits give low values 0.983 | S. cerevisiae deletion strains, locus YGR252W, strain gcn5, hits give low values 0.987 | S. cerevisiae deletion strains, locus YHR030C, strain SLT2, hits give low values 1.01 and 0.991 | S. cerevisiae deletion strains, locus YHR079C, strain IRE1 (second series), hits give low values 1.02 | S. cerevisiae deletion strains, locus YHR079C, strain IRE1, hits give low values 0.993 | S. cerevisiae deletion strains, locus YHR094C, strain hxt1, hits give low values 1.01 | S. cerevisiae deletion strains, locus YHR129C, strain ARP1, hits give low values 1.02 | S. cerevisiae deletion strains, locus YHR200W, strain rpn10, hits give low values 1.02 | S. cerevisiae deletion strains, locus YIL066C, strain RNR3, hits give low values 1.01 | S. cerevisiae deletion strains, locus YIL073C, strain SPO22, hits give low values 0.993 | S. cerevisiae deletion strains, locus YIL125W, strain kgd1, hits give low values 1.02 | S. cerevisiae deletion strains, locus YIR030C, strain dcg1, hits give low values 1.01 | S. cerevisiae deletion strains, locus YJL095W, strain BCK1, hits give low values 0.973 and 0.966 | S. cerevisiae deletion strains, locus YJL134W, strain LCB3, hits give low values 1.01 | S. cerevisiae deletion strains, locus YJL168C, strain set2, hits give low values 1.02 | S. cerevisiae deletion strains, locus YJL187C, strain SWE1 (second series), hits give low values 1 | S. cerevisiae deletion strains, locus YJR043C, strain POL32, hits give low values 1.02 | S. cerevisiae deletion strains, locus YJR066W, strain TOR1, hits give low values 0.907 | S. cerevisiae deletion strains, locus YKL009W, strain mrt4, hits give low values 1.03 | S. cerevisiae deletion strains, locus YKL068W, hits give low values 1.01 | S. cerevisiae deletion strains, locus YKL085W, strain MDH1 (second series), hits give low values 1.03 | S. cerevisiae deletion strains, locus YKL085W, strain MDH1, hits give low values 1.03 | S. cerevisiae deletion strains, locus YKL190W, strain CNB1, hits give low values 1.01 | S. cerevisiae deletion strains, locus YKR001C, strain vps1, hits give low values 1.03 | S. cerevisiae deletion strains, locus YLR039C, strain RIC1, hits give low values 0.993 | S. cerevisiae deletion strains, locus YLR058C, strain SHM2, hits give low values 1.02 | S. cerevisiae deletion strains, locus YLR102C, strain apc9, hits give low values 1.01 | S. cerevisiae deletion strains, locus YLR113W, strain HOG1, hits give low values 1.01 | S. cerevisiae deletion strains, locus YLR262C, strain YPT6, hits give low values 1.02 | S. cerevisiae deletion strains, locus YLR268W, strain sec22, hits give low values 1 | S. cerevisiae deletion strains, locus YLR330W, strain CHS5, hits give low values 1 | S. cerevisiae deletion strains, locus YLR342W, strain FKS1 (second series), hits give low values 0.973 | S. cerevisiae deletion strains, locus YLR371W, strain rom2, hits give low values 1.02 | S. cerevisiae deletion strains, locus YLR418C, strain cdc73, hits give low values 1.02 | S. cerevisiae deletion strains, locus YML016C, strain PPZ1, hits give low values 1.01 | S. cerevisiae deletion strains, locus YML032C, strain rad52, hits give low values 1.01 | S. cerevisiae deletion strains, locus YML124C, strain tub3, hits give low values 1.01 | S. cerevisiae deletion strains, locus YMR078C, strain ctf18, hits give low values 1.02 | S. cerevisiae deletion strains, locus YMR223W, strain ubp8, hits give low values 1.01 | S. cerevisiae deletion strains, locus YMR307W, strain GAS1, hits give low values 1.14 | S. cerevisiae deletion strains, locus YNL067W, strain RPL9B, hits give low values 1.01 | S. cerevisiae deletion strains, locus YNL128W, strain TEP1, hits give low values 1.03 | S. cerevisiae deletion strains, locus YNL183C, strain NPR1, hits give low values 0.899 | S. cerevisiae deletion strains, locus YNL233W, strain BNI4, hits give low values 0.993 | S. cerevisiae deletion strains, locus YNL250W, strain rad50, hits give low values 1.01 | S. cerevisiae deletion strains, locus YNL271C, strain bni1, hits give low values 1.02 | S. cerevisiae deletion strains, locus YNL298W, strain CLA4, hits give low values 1.03 | S. cerevisiae deletion strains, locus YNL307C, strain MCK1, hits give low values 1.03 | S. cerevisiae deletion strains, locus YNL322C, strain KRE1, hits give low values 1.01 | S. cerevisiae deletion strains, locus YNR052C, strain pop2, hits give low values 1.02 | S. cerevisiae deletion strains, locus YOL006C, strain TOP1, hits give low values 1 | S. cerevisiae deletion strains, locus YOL012C, strain htz1 0.819 | S. cerevisiae deletion strains, locus YOL147C, strain pex11, hits give low values 1.01 | S. cerevisiae deletion strains, locus YOR061W, strain CKA2, hits give low values 1.02 | S. cerevisiae deletion strains, locus YOR069W, strain VPS5, hits give low values 1 | S. cerevisiae deletion strains, locus YOR136W, strain idh2, hits give low values 1.02 | S. cerevisiae deletion strains, locus YOR144C, strain elg1, hits give low values 1.01 | S. cerevisiae deletion strains, locus YOR184W, strain ser1, hits give low values 1.01 | S. cerevisiae deletion strains, locus YOR231W, strain MKK1, hits give low values 0.984 | S. cerevisiae deletion strains, locus YOR316C, strain cot1, hits give low values 1.02 | S. cerevisiae deletion strains, locus YPL055C, strain LGE1, hits give low values 1.03 | S. cerevisiae deletion strains, locus YPL256C, strain CLN2, hits give low values 0.976 | S. cerevisiae deletion strains, locus YPR119W, strain clb2, hits give low values 1.02 | S. cerevisiae deletion strains, locus YPR141C, strain kar3, hits give low values 1.02 | S. cerevisiae deletion strains, locus YPR163C, strain tif3, hits give low values 1.03 | S. cerevisiae deletion strains, locus YPR167C, strain met16, hits give low values 1.02 | S. cerevisiae deletion strains, strain wtn01, hits give low values 1.01 | S. cerevisiae strains, strain wild type, hits give low values 1.01
